Data published in the supplement of paper PMC6555819.

Legend:
Assay in all cases: PBM binding z-score (relative to random genomic background probes); higher = stronger binding; sequences stand for … in GC…GCGATTGACAGCGTAGAATGAAGG
[1] = system: PPARg:RXRa DBDmut IVT, anti-RXR (DBD mutation: RXRa K156A/R161A, NR concentration 270 nM, RXRa partner concentration 90 nM)
Procedure, shortened: (§1)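 Ligand-free nuclear receptor dimers were applied to custom Agilent 4×180K protein-binding microarrays whose double-stranded probes carried direct-repeat seeds, single-nucleotide variants, half-site ablations and random human genomic background sequences in 34-nt variable regions. Incubation lasted 1 h. Binding z-scores were computed against the random background probes from regression-normalized fluorescence.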

[2] = system: PPARg:RXRa IVT, anti-PPARg (NR concentration 270 nM, RXRa partner concentration 90 nM)
Procedure, shortened: as §1

[3] = system: PPARg DBDmut:RXRa IVT, anti-PPARg (DBD mutation: PPARg1 K132A/R137A, NR concentration 270 nM, RXRa partner concentration 90 nM)
Procedure, shortened: as §1

[4] = system: PPARg DBDmut IVT, anti-PPARg (DBD mutation: PPARg1 K132A/R137A, NR concentration 270 nM)
Procedure, shortened: as §1

[5] = system: PPARg homodimer (NR concentration 180 nM)
Procedure, shortened: as §1

[6] = system: PXR:RXRa (NR concentration 270 nM, RXRa partner concentration 90 nM)
Procedure, shortened: as §1

[7] = system: PXR homodimer (NR concentration 270 nM)
Procedure, shortened: as §1

[8] = system: RARa:RXR (NR concentration 270 nM, RXRa partner concentration 90 nM)
Procedure, shortened: as §1

[9] = system: RARa homodimer (NR concentration 270 nM)
Procedure, shortened: as §1

[10] = system: RARb:RXRa (NR concentration 270 nM, RXRa partner concentration 90 nM)
Procedure, shortened: as §1

[11] = system: RARb homodimer (NR concentration 270 nM)
Procedure, shortened: as §1

[12] = system: RARg:RXRa (NR concentration 270 nM, RXRa partner concentration 90 nM)
Procedure, shortened: as §1

[13] = system: RARg homodimer (NR concentration 270 nM)
Procedure, shortened: as §1

[14] = system: RXRa DBDmut IVT, anti-RXR (DBD mutation: RXRa K156A/R161A, NR concentration 90 nM)
Procedure, shortened: as §1

[15] = system: RXRa homodimer (NR concentration 180 nM)
Procedure, shortened: as §1

[16] = system: THRa:RXRa (NR concentration 90 nM, RXRa partner concentration 90 nM)
Procedure, shortened: as §1

[17] = system: THRa homodimer (NR concentration 90 nM)
Procedure, shortened: as §1

[18] = system: VDR:RXRa (NR concentration 270 nM, RXRa partner concentration 90 nM)
Procedure, shortened: as §1

[19] = system: VDR homodimer (NR concentration 270 nM)
Procedure, shortened: as §1

Sequence	PBM binding z-score [1]	PBM binding z-score [2]	PBM binding z-score [3]	PBM binding z-score [4]	PBM binding z-score [5]	PBM binding z-score [6]	PBM binding z-score [7]	PBM binding z-score [8]	PBM binding z-score [9]	PBM binding z-score [10]	PBM binding z-score [11]	PBM binding z-score [12]	PBM binding z-score [13]	PBM binding z-score [14]	PBM binding z-score [15]	PBM binding z-score [16]	PBM binding z-score [17]	PBM binding z-score [18]	PBM binding z-score [19]
ATACCAAGGTGATCGTGAGGTCGCTGATACTAAC	0.629	1.43	0.343	0.406	0.832	1.86	0.225	1.66	-0.0146	1.43	1.68	2.37	0.989	0.175	1.43	3.3	2.48	2.39	1.6
GTACCAAGGTAAATAGGTCGTTGATGAGTAGGCG	1.71	2.84	0.778	0.523	0.489	0.181	0.0446	0.634	0.265	0.675	0.723	0.808	0.391	-0.235	0.953	0.973	-0.00878	0.336	0.628
TCTTGTAGCTCAACAGGAGGTTAAGAAAGATCGA	0.679	-0.415	0.889	0.0315	-0.822	0.474	-0.26	0.724	-0.715	-0.0252	-0.0225	0.173	0.0214	-0.206	0.559	0.491	-1.06	0.0738	-0.327
TCTTGTAGATCTGCAGGTTAAGAAAGCTGGCCAA	1.64	-0.0995	-0.0196	-0.962	-0.597	0.206	-0.0786	0.383	-0.894	0.204	0.11	-0.162	-0.524	0.681	0.267	0.319	-0.531	0.239	-0.245
TCTTGTAGATCAATACAGGTTAAGAAAGTGCGCT	2.28	1.23	0.912	1.31	1.18	1.76	0.308	1.1	0.461	0.5	0.644	0.423	0.26	1.25	0.787	1.46	-0.0772	1.26	0.463
ATCGAAAGGTCGACGAGGTGATTATACACCGTTT	0.604	1.86	1.29	0.577	1.31	3.32	1.07	3.76	0.346	3.78	2.78	4.21	3.9	1.34	4.35	3.58	0.498	5.76	1.54
CAGACTGGGGCAAAGGTTACCATACTCAGTACGA	5.78	6.11	0.811	-0.289	1.61	2.57	0.354	3.86	0.632	2.66	2.35	3.54	2.64	0.804	3.83	1.97	0.0193	1.93	0.311
CCTGCTGGGCCACGAAAGGTCATTGATTCAGTGA	1.93	2.25	-0.596	-0.339	5.05	5.52	1.38	5.76	2.23	4.05	4.56	4.89	4.55	0.711	5.39	3.87	0.572	4.08	2.37
ATCTCTAGGTAAGCAAGTTCAGTGAATGCCGAAC	1.64	1.7	0.134	-0.0297	0.55	1.37	1.12	0.257	0.268	0.858	1.09	0.455	0.778	0.62	0.3	0.771	0.165	3.03	2.32
CGAACTAGGACAGAACAGGACAGTGAAGGATGAT	3.37	2.51	0.329	1	-0.301	-0.366	-0.302	-0.649	0.312	0.117	0.214	0.299	0.538	-0.164	0.23	0.492	-0.221	-0.358	-0.157
AGAATGAGGTTATACGTAAATCAGGGAAGAAAGT	3.33	2.28	0.904	1.57	0.789	1.18	0.834	1.77	0.337	1.59	0.771	1.56	1.08	1.72	2.06	2.17	0.605	1.21	0.824
ATCTCTAGGAAACCAAGTTCAGTGAATGCCGAAC	-0.471	0.0982	0.852	0.501	0.854	1.17	1.48	0.595	1.12	0.938	1.32	0.329	0.454	0.614	0.323	0.46	0.191	1.49	2.72
AATACAGGGCCATCGTAGGCCAGAGTACGCACAG	0.0782	0.608	0.846	-0.0733	-0.388	-0.255	-0.169	-0.00731	0.00973	0.931	0.468	0.421	0.993	-0.218	0.0629	1.44	-0.588	-0.126	0.487
ATCGATAGGTCGAGGTGAGTATAGAGAAAGGGAA	-0.366	1.03	0.292	0.326	0.276	0.415	-0.0359	0.853	0.359	1.94	1.05	1.68	2.13	-0.314	1.47	1.63	0.0105	0.414	-0.206
ATCGAAGGGTCGTGAGGTGAGTATACAGAAAGGC	-0.293	1.48	0.829	0.999	1.33	2	0.191	2.84	0.629	2.61	2.09	3.05	2.55	0.87	3.4	2.84	1.51	2.38	0.783
